This note sets out measurements from the supplement of paper PMC12819154, “High-throughput peptide-centric local stability assay extends protein–ligand identification to membrane proteins, tissues and bacteria” (Nature Structural & Molecular Biology, 2025).

Compound in the assay: CN[C@@H]1C[C@H]2O[C@@](C)([C@@H]1OC)n1c3ccccc3c3c4c(c5c6ccccc6n2c5c31)C(=O)NC4 [staurosporine]
Description: log2 fold change of tryptic peptide abundance, ligand vs vehicle (limited proteolysis) (log2 ratio); higher = more trypsin-susceptible (destabilized). To be noted: ligand concentration: 20 uM; sample: mouse liver crude lysate; replicate design: treated separately.

UniProt Q9D6U8, sequence (Q9D6U8 whole entry): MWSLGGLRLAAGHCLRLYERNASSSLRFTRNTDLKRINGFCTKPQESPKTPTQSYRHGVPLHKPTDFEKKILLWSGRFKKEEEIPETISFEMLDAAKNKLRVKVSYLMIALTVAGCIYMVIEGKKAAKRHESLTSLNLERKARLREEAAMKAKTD
UniProt Q9WU19, sequence (Q9WU19 whole entry): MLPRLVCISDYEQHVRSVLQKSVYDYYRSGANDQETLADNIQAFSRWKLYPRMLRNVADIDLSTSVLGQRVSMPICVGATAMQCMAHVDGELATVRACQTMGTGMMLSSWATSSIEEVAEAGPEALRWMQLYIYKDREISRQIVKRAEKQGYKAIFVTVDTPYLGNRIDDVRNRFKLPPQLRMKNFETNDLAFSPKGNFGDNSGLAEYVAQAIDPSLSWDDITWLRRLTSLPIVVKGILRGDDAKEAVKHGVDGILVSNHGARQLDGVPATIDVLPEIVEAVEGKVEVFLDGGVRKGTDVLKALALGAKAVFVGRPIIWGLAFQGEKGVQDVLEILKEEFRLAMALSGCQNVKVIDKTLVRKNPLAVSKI
UniProt Q9QVP9, sequence (Q9QVP9 whole entry, looked up): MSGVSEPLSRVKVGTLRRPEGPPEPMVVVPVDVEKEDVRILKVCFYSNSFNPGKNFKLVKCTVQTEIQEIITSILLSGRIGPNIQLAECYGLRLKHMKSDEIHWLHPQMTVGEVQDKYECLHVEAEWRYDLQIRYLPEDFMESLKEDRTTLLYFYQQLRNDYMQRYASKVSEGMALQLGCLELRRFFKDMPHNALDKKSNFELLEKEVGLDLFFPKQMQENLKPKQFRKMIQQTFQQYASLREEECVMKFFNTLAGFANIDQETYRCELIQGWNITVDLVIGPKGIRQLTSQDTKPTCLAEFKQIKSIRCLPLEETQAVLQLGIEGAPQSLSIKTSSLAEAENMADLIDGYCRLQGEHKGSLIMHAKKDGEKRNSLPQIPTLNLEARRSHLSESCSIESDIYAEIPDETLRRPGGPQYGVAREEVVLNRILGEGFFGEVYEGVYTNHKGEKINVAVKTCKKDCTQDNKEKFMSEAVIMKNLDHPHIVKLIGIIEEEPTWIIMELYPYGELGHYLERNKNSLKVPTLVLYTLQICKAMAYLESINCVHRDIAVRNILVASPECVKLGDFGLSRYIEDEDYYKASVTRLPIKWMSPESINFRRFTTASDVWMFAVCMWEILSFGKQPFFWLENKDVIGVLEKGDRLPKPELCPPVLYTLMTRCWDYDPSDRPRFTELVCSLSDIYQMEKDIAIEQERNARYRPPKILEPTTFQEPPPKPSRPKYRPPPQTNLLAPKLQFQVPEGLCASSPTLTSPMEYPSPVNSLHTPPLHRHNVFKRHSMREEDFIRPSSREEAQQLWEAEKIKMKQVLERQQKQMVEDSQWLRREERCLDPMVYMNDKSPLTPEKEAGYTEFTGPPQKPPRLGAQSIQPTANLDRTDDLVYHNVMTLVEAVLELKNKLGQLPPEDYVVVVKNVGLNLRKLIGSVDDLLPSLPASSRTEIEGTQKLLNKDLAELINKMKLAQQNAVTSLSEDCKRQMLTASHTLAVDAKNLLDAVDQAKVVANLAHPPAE
UniProt P26149, sequence (P26149 whole entry): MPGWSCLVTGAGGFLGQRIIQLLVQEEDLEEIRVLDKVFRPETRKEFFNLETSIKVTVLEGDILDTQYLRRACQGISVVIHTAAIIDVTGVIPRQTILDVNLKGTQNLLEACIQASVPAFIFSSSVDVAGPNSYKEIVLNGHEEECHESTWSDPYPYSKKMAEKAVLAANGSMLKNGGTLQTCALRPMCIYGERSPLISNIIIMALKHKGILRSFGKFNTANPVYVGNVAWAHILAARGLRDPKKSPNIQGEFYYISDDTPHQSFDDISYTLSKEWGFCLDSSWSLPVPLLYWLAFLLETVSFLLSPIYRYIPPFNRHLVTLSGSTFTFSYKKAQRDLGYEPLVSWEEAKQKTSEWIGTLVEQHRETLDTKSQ
UniProt Q4LDG0, sequence (Q4LDG0 whole entry): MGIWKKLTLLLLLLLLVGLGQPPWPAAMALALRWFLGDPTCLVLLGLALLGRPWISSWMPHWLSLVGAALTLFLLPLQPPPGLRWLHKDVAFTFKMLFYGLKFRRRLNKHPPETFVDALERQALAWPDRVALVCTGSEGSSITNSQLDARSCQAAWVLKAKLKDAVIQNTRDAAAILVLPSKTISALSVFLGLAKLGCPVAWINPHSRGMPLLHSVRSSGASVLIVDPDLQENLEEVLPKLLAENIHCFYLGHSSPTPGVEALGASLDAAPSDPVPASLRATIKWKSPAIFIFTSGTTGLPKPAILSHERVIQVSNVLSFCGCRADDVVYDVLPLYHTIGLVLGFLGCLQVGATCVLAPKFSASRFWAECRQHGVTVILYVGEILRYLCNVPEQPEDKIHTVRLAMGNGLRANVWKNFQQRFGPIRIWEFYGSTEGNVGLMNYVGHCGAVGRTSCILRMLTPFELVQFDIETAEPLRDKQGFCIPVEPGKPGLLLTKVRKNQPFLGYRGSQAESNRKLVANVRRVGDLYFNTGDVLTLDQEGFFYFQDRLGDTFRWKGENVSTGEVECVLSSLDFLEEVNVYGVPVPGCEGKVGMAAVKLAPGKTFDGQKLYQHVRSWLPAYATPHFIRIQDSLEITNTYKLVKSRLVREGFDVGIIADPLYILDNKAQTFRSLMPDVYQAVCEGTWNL
UniProt O54909, sequence (O54909 whole entry): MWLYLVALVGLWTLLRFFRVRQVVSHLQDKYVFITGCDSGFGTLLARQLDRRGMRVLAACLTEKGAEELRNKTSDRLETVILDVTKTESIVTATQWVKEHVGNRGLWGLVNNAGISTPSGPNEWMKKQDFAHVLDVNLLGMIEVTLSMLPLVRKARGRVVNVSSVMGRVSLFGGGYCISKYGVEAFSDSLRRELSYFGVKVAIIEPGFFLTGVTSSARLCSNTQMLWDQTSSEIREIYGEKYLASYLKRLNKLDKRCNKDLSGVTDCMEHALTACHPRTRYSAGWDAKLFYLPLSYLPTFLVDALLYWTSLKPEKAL
UniProt P14246, sequence (P14246 whole entry): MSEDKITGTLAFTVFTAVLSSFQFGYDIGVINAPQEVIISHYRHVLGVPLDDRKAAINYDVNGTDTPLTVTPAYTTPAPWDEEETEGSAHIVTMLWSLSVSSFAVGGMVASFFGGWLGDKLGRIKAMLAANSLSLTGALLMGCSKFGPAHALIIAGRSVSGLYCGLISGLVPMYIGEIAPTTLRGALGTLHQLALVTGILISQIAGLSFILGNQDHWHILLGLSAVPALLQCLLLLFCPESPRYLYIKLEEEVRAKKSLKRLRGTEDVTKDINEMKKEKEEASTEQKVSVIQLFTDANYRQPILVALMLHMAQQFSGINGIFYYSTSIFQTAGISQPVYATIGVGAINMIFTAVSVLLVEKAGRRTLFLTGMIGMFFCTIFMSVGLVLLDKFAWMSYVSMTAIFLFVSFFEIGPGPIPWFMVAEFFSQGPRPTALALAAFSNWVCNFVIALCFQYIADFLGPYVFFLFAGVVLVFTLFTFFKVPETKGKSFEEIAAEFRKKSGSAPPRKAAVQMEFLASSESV
UniProt P08226, sequence (P08226 whole entry): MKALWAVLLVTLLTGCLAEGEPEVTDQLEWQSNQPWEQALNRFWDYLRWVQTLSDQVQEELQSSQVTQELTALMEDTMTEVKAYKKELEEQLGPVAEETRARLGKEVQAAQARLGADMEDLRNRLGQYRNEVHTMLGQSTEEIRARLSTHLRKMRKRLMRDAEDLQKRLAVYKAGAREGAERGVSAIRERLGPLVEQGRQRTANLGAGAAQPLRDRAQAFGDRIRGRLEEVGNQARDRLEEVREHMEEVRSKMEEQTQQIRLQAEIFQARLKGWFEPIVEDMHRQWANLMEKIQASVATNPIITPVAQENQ
UniProt P97872, sequence (P97872 whole entry): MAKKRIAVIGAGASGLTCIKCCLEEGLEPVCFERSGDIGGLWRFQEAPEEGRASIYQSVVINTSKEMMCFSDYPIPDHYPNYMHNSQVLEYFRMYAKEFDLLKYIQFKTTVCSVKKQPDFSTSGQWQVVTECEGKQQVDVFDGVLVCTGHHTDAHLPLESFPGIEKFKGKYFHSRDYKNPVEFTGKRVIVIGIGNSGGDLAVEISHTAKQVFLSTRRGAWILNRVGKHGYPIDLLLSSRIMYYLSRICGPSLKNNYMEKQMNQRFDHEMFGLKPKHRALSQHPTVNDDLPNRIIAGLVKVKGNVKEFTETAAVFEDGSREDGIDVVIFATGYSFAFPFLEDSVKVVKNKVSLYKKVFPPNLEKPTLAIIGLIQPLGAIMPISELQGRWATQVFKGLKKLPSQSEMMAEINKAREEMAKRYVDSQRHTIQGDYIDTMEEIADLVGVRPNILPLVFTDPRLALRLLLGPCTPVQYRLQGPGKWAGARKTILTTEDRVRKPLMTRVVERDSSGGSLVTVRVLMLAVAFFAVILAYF
UniProt Q9D8V0, sequence (Q9D8V0 whole entry): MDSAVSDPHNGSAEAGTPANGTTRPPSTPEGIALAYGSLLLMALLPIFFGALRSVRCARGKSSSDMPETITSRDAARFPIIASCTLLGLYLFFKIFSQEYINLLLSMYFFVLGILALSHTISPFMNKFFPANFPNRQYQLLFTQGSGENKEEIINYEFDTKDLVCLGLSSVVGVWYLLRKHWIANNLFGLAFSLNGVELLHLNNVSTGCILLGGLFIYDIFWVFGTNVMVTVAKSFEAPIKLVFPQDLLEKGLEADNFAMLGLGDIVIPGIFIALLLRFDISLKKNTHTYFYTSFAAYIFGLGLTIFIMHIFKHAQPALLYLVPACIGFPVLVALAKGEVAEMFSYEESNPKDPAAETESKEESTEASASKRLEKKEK

Regarding “UniProt P08226 (peptide sequence: LQAEIFQAR, peptide start residue: 262)”, the log2 fold change turned out to be 0.428.

“UniProt Q9WU19 (peptide sequence: LAMALSGCQNVK, peptide start residue: 342)”: the log2 fold change was found to be 0.411. With “UniProt O54909 (peptide sequence: YLASYLKR, peptide start residue: 242)” the figure was -1.31; with “UniProt P26149 (peptide sequence: YIPPFNR, peptide start residue: 311)”, 0.476. The figure for “UniProt P37172 (peptide sequence: GSWQGENVAVK, peptide start residue: 225)” is -2.41; for “UniProt Q9D6U8 (peptide sequence: HESLTSLNLER, peptide start residue: 130)” it is 0.435; for “UniProt P14246 (peptide sequence: HVLGVPLDDR, peptide start residue: 44)” it is 0.702. The figure for “UniProt Q9QVP9 (peptide sequence: CWDYDPSDRPR, peptide start residue: 661)” is -1.22. For “UniProt Q99PV0 (peptide sequence: VESHFDLELR, peptide start residue: 677)”, the log2 fold change turned out to be 0.478. As for “UniProt Q9D8V0 (peptide sequence: SSSDMPETITSR, peptide start residue: 62)”, the log2 fold change was -1.22.

With “UniProt Q4LDG0 (peptide sequence: NQPFLGYR, peptide start residue: 501)”, the log2 fold change worked out at 0.345.

In the case of “UniProt P97872 (peptide sequence: DSSGGSLVTVR, peptide start residue: 507)”, the log2 fold change is -1.1.
